Broadly, the AC50 is the midpoint of the concentration-response curve, whichever way the signal moves. For orientation: IC50 means the concentration needed to halve the response being measured. As a reminder, the viability is a read-out of living cells in per cent, often relative to untreated cells.

These results are taken from PubChem BioAssay.

Results filed as inconclusive are left out. Activity calls are given as the source filed them. Unless noted, the limit is not given here; nearly all actives have AC50 up to about 26 µM.

Assay [1] can be described thus: growth inhibition of DIPG glioma cells, dose response, cell-based, SU-DIPG-XVII, MIPE5.0, CellTiter-Glo, qHTS (AID 1347060).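 As to AC50: cells exposed to compound for 48 hours before viability readout.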 To be noted: SU-DIPG-XVII viability, CellTiter-Glo ATP luminescence. A general note: ATP-based viability assays read luminescence as a measure of living cells.
A short description of assay [2]: growth inhibition of DIPG glioma cells, dose response, cell-based, SU-DIPG-XIII, MIPE4.0, CellTiter-Glo, qHTS (AID 1347061; cut-off not given, nearly all actives have AC50 up to about 37 µM;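 also: cells exposed to compound for 48 hours before readout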). To be noted: SU-DIPG-XIII viability, CellTiter-Glo ATP luminescence.
The nature of assay [3]: growth inhibition of DIPG glioma cells, dose response, cell-based, JHH-DIPG-1, MIPE4.0, CellTiter-Glo, qHTS (AID 1347062; cut-off not given, nearly all actives have AC50 up to about 27 µM;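 as to AC50: cells exposed to compound for two days before readout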). The conditions noted are these: JHH-DIPG-1 viability, CellTiter-Glo ATP luminescence.
Assay [4] in a line: growth inhibition of DIPG glioma cells, dose response, cell-based, SU-DIPG-IV, MIPE4.0, CellTiter-Glo, qHTS (AID 1347063; cut-off not given, nearly all actives have AC50 up to about 30 µM;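 also: compound exposure lasted 48 hours before the viability readout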). The conditions noted are these: SU-DIPG-IV viability, CellTiter-Glo ATP luminescence.
A short description of assay [5]: growth inhibition of DIPG glioma cells, dose response, cell-based, SU-DIPG-XIII, MIPE5.0, CellTiter-Glo, qHTS (AID 1347064; cut-off not given, nearly all actives have AC50 up to about 23 µM;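 as to AC50: cells exposed to compound for 48 hours before the viability read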). To be noted: SU-DIPG-XIII viability, CellTiter-Glo ATP luminescence.
Assay [6] in a line: viability loss in pontine glioma line – cell-based, SU-DIPG-XXV, MIPE5.0, CellTiter-Glo, qHTS, dose response (AID 1347065).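 Also: cells exposed to compound for 48 hours before ATP readout.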 The conditions noted are these: CellTiter-Glo ATP luminescence.
Assay [7] is described as follows: SU-DIPG-VI glioma cell viability, MIPE4.0 library, CellTiter-Glo luminescence, qHTS (AID 1347066; cut-off not given, nearly all actives have AC50 up to about 30 µM;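 also: cells exposed to compound for 48 hours before readout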). The conditions noted are these: CellTiter-Glo ATP luminescence.
Assay [8] in a line: JHH-DIPG-1 glioma cell viability, MIPE5.0 library, CellTiter-Glo luminescence, qHTS (AID 1347067).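 Also: cells exposed to compound for 48 hours before readout.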 The conditions noted are these: JHH-DIPG-1 glioma viability, CellTiter-Glo ATP luminescence.
Assay [9] can be described thus: SU-DIPG-XXV glioma cell viability, MIPE5.0 library, qHTS (AID 1347068; cut-off not given, nearly all actives have IC50 up to about 30 µM;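 as to IC50: cells exposed to compound for 48 hours before viability readout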). For orientation: In qHTS, concentration-response curves come from the screen itself.
The nature of assay [10]: modifiers of HSF1 nuclear foci, imaging, Selleck Cancer Library (AID 1347162; in the data active = plate-normalised HSF1 focus index below about 0.46). To be noted: human cells, at 10 µM; SSMD: measured here: HSF1 foci SSMD mean; cell count: measured here: cell number; plate-normalised HSF1 focus index: stronger effect = lower value.
Assay [11] can be described thus: sensitizers of A549 cells to miR-34 induction, primary screen, imaging, A549 dox-inducible miR-34, nuclei and caspase counts (AID 1347080;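 active = compounds whose cell count with miR-34 switched on is under 0.7 times the count with it off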). To be noted: A549 miR-34 inducible, Hoechst nuclei count, 48 h.
A short description of assay [12]: survival rescue of mitochondrial mutant cells in low glucose, primary screen, MELAS cybrids, Rieske KO mouse fibroblasts, CellTiter-Glo (AID 1508586;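 active = mean z-score across replicates of 1.96 or higher in either the MELAS or the Rieske mutant cell line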;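 also: z relative to plate mean and SD of compound and empty wells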).
Assay [13] is described as follows: liver-stage malaria parasite growth inhibition, primary screen, cell-based, HepG2, luciferase luminescence, HepG2 viability (AID 624349; in the data active = parasite load remaining mostly below about 12%, no sharp cut-off; inactive = mostly above about 10%;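 also: 100% = mean of DMSO negative control wells on the same plate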). The conditions noted are these: P. berghei liver stage in HepG2, luciferase luminescence, concentration not given here; parasite load remaining: stronger effect = lower value; viability: measured here: HepG2 viability without parasites.

Setting [14] is: stronger effect = lower value, cell number ratio, induced over uninduced.
Where [15] appears, read: measured here: relative caspase fold change +Dox/-Dox.
[16] abbreviates: measured here: total cells with miR-34 induction, stronger effect = lower value.
[17] abbreviates: measured here: total cells without miR-34 induction.
The mark [18] stands for this setting: MELAS cybrid survival, CellTiter-Glo 48 h, stronger effect = higher value.
Setting [19] is: Rieske KO mouse fibroblast survival, CellTiter-Glo 72 h.

Turning to `COc1cccc2c(NCc3ccccc3)nc(-n3c(N)nc4ccccc43)nc12`, the AC50 in assay [1] is 3.72 µM (active); in assay [3], 9.35 µM (active); in assay [4] it was 3.32 µM (active); in assay [5] it was 3.32 µM (active); in assay [6], 2.63 µM (active); in assay [7] it was 2.64 µM (active). In [8], the AC50 is 2.95 µM (active). The result in assay [2] was inactive. In addition, the IC50 in assay [9] is 2.95 µM (active).
For `O=C(Nc1ccccc1Br)N[C@@H]1CCN(c2ccc(C(F)(F)F)cn2)C1`, the compound was called inactive in [1], in assay [2], in assay [3], in [4], in [5] and in assay [6]. The outcome in [7], in [8] and in assay [9] was inactive.
Turning to `Cn1cc(C[C@@H](N)C(=O)O)c2ccccc21`, the result in [1], in assay [2], in [3], in assay [4], in [5] and in [6] was inactive. The outcome in [7], in assay [8] and in [9] was inactive.
Take `CC(C)(C)c1cc(C(=O)O)c(NC(=O)Nc2ccc3[nH]ncc3c2)s1`: the compound was called inactive in assay [1], in assay [2], in [3], in assay [4], in [5] and in assay [6]. Also, the compound was classed as inactive in assay [7], in [8] and in [9].
On to `CC1(C)OC2=C(C(=O)c3ccccc3C2=O)[C@H](NCc2ccccc2)[C@@H]1O`, for which the AC50 in assay [1] is 6.61 µM (active); in assay [2], 5.9 µM (active); in assay [3] it was 2.35 µM (active); in assay [4], 5.9 µM (active); in [5], 2.95 µM (active); in assay [6] it was 3.72 µM (active). The AC50 in assay [7] was 2.64 µM (active); in assay [8], 3.32 µM (active). Moreover, the IC50 in assay [9] was 8.33 µM (active). In [10], this compound registered an SSMD of 0.824. For the same compound, the cell count in assay [10] stood at 7240. In [10], the plate-normalised HSF1 focus index is 1.05 (inactive).
Regarding `CN1c2cc(O)c(N=NC(N)=O)cc2CC1S(=O)(=O)O` (stereo not drawn), the outcome in assay [1], in assay [2], in [3], in assay [4], in assay [5] and in assay [6] was inactive. Further, the result in assay [7], in assay [8] and in assay [9] was inactive. Besides, the fold change in assay [11] (setting [14]) is 0.929 (inactive); in assay [11] (setting [15]), 0.61. In addition, the cell count in [11] (setting [16]) was found to be 9600; in assay [11] (setting [17]), 10300. Besides, the z-score was -0.39 (inactive) in assay [12] (setting [18]) and 0.79 in assay [12] (setting [19]).
On to `CC[C@H](CC[C@@H](C)[C@H]1CC[C@H]2[C@@H]3CC=C4C[C@@H](O)CC[C@]4(C)[C@H]3CC[C@]12C)C(C)C`, for which the parasite load remaining in assay [13] was 99.6% (inactive). In assay [13], this compound came in with a viability of 72.8%. Further, the result in [1], in assay [2], in [3], in assay [4], in [5] and in assay [6] was inactive. Further, the compound was classed as inactive in [7], in assay [8] and in [9]. For the same compound, the fold change in assay [11] (setting [14]) is 0.94 (inactive); in assay [11] (setting [15]), 0.534. For the same compound, the cell count in assay [11] (setting [16]) stood at 8770; in assay [11] (setting [17]), 9330.
In the case of `COc1ccc(-c2cc3c(C)nc(N)nc3n(C3CCC(OCCO)CC3)c2=O)cn1` (stereo not drawn), the AC50 in [1] is 0.661 µM (active); in [2], 0.418 µM (active); in assay [3], 0.59 µM (active); in assay [4] it was 0.0132 µM (active); in [5] it was 0.468 µM (active); in assay [6], 0.235 µM (active). In addition, the figures for the AC50 in assay [7] and in [8] were 1.18 µM (active) and 0.934 µM (active), respectively. In addition, the IC50 in [9] is 1.32 µM (active). In addition, the fold change is 0.719 (inactive) in assay [11] (setting [14]) and 0.958 in assay [11] (setting [15]). Besides, the figures for the cell count in assay [11] (setting [16]) and in assay [11] (setting [17]) were 948 and 1320, respectively. Further, the z-score in assay [12] (setting [18]) was 1.34 (inactive); in assay [12] (setting [19]) it was -2.85.
